{"source": "ChEMBL document CHEMBL3988442", "about": "“University of Dundee, Small-Polar-MMV Screening Library” (2021)", "note": "Screen size: about 48,000 compounds; about 13,000 (27%) showed an effect of 50% or more. The list shows a part of the results."}
{"system": "Wolbachia pipientis", "assay": "Anti-Wolbachia Cell-Based Screen", "format": "functional", "set-up": "scale not given: in the data most compounds retested in dose-response had high values", "settings": "5 µM", "units": {"Percent Effect": "%"}}
{"smiles": "O=C(CCc1cc2n(n1)CCCN(C(=O)c1cccnc1)C2)NC1CC1", "Percent Effect": -4.751}
{"smiles": "COc1ccccc1OC1CN(C(=O)Cc2c(C)nc(C)[nH]c2=O)C1", "Percent Effect": -23.21}
{"smiles": "COc1cccc(CN2CC(O)CN(C(=O)C(C)(C)C)CC2=O)c1OC", "note": "(stereo not drawn)", "Percent Effect": 116.9}
{"smiles": "Clc1ccccc1C1(c2ccnc(CC3CC3)n2)CCNCC1", "Percent Effect": 5.526}
{"smiles": "CC(=O)N1CCC(NC(=O)N2CCCC2c2ccsc2)CC1", "note": "(stereo not drawn)", "Percent Effect": -39.95}
{"smiles": "COc1ncc(CN2CCOC(Cc3cccc4ccccc34)C2)cn1", "note": "(stereo not drawn)", "Percent Effect": -6.808}
{"smiles": "O=C(c1ccccc1-n1cccn1)N1CCC(Nc2cccnn2)CC1", "Percent Effect": 157.4}
{"smiles": "O=C(c1ccoc1)N1CCC2(CCCN(c3ncc(F)cn3)C2)C1", "note": "(stereo not drawn)", "Percent Effect": 105.6}
{"smiles": "Fc1cnc(N2CCc3nnc(COc4ccccn4)n3CC2)nc1.O=C(O)C(F)(F)F", "Percent Effect": 2.887}
{"smiles": "OCC1CCCN1c1cc(NCc2cccs2)ncn1", "note": "(stereo not drawn)", "Percent Effect": 94.03}
{"smiles": "Cc1ccc(CN2C[C@H](OCCN(C)C)[C@H]3OCCC[C@H]32)o1.O=C(O)C(F)(F)F.O=C(O)C(F)(F)F", "Percent Effect": 11.84}
{"smiles": "Cn1cc(C(=O)Nc2cc(F)ccc2OCC2CCCO2)ccc1=O", "note": "(stereo not drawn)", "Percent Effect": 100.3}
{"smiles": "O=C1CC(c2cccc(O)c2)c2sc(C(=O)O)c(-c3ccccc3)c2N1", "note": "(stereo not drawn)", "Percent Effect": 10.05}
{"smiles": "CC(C)(O)C1CCCN(C(=O)Nc2nc(-c3ccccc3)ns2)C1", "note": "(stereo not drawn)", "Percent Effect": -3.959}
{"smiles": "Cc1cc(C)n(C2CCN(S(C)(=O)=O)CC2)n1", "Percent Effect": 88.3}
{"smiles": "COc1ccc2c(c1)OCC(CNc1cc(N)nc(SC)n1)C2", "note": "(stereo not drawn)", "Percent Effect": 101.5}
{"smiles": "COC(=O)c1ccc(N(C)C2CCC2)nn1", "Percent Effect": -14.02}
{"smiles": "CN(C)C(=O)N1CCC(C(=O)NCCNc2ncccc2C#N)CC1", "Percent Effect": -1.068}
{"smiles": "Cn1ccnc1CCNS(=O)(=O)c1cccc(Br)c1", "Percent Effect": 11.32}
{"smiles": "O[C@H]1[C@H](n2cc(CN3CCCC3)nn2)c2ccccc2C12CCNCC2", "Percent Effect": -10.15}
{"smiles": "COCCN1C(=O)C[C@@H]2[C@H]1CCN2C(=O)COc1ccccc1", "Percent Effect": -17.47}
{"smiles": "COc1ccccc1N1CCCC(NC(=O)Nc2cccnc2)C1", "note": "(stereo not drawn)", "Percent Effect": -7.582}
{"smiles": "CCOc1cc(CNC(=O)NC2CC=CC2)ccc1OC(F)F", "Percent Effect": -3.557}
{"smiles": "CCc1cc(NC(=O)C2CCCN(C(=O)c3ccncc3)C2)[nH]n1", "note": "(stereo not drawn)", "Percent Effect": 100.1}
{"smiles": "O=C(Nc1ccccc1)N1C[C@H]2CC[C@@H]1CN(Cc1ccccc1)C2", "Percent Effect": -24.67}
{"smiles": "COc1ncc(-c2nccn2CCN(C)C)cn1", "Percent Effect": -13.85}
{"smiles": "COCCOc1ccc(NC(=O)C2CCCN(C(N)=O)C2)cn1", "note": "(stereo not drawn)", "Percent Effect": -6.192}
{"smiles": "O=C(O)c1cncc(Cc2ccccc2F)c1", "Percent Effect": 172.6}
{"smiles": "Cc1nnc(C(C)N2CCN(Cc3ccc(C#N)cc3)CC2)o1", "note": "(stereo not drawn)", "Percent Effect": 2.063}
{"smiles": "CC(C)C(NC(=O)c1nc(N2CCOCC2)ncc1Cl)c1cccs1", "note": "(stereo not drawn)", "Percent Effect": 8.573}
{"smiles": "COCC1CN(C(=O)Nc2cc(Cl)ccc2F)CCO1", "note": "(stereo not drawn)", "Percent Effect": -13.77}
{"smiles": "CCc1nc(CN2CCCN(C(=O)c3cc(C)on3)CC2)cs1", "Percent Effect": -3.396}
{"smiles": "CN(C)C(=O)N[C@H]1CN(Cc2ccc3c(c2)OCO3)[C@@H]2CCCO[C@H]12.O=C(O)C(F)(F)F", "Percent Effect": 93.48}
{"smiles": "CS(=O)(=O)CCSc1cccc(C#N)c1", "Percent Effect": -1.405}
{"smiles": "COc1ccc(C(C(=O)O)N2CCCN(C3CCCCC3)CC2)cn1", "note": "(stereo not drawn)", "Percent Effect": 6.723}
{"smiles": "COCc1nnc(-c2cccc(C(=O)N(C(C)C)C3CCC3)c2)o1", "Percent Effect": 24.51}
{"smiles": "Cc1cccc(CN2CCN(c3ncnc4[nH]ccc34)CC2CCO)n1", "note": "(stereo not drawn)", "Percent Effect": 6.168}
{"smiles": "COCCN1CCC(CNc2cnc3ccccc3n2)CC1", "Percent Effect": -17.24}
{"smiles": "COCCN1C=NC2(CCC(C(=O)Nc3ccc(C)cc3)CC2)C1=O", "note": "(stereo not drawn)", "Percent Effect": -4.018}
{"smiles": "C1CN(c2nc(C3CC3)no2)CCN(C2CCOCC2)C1", "Percent Effect": 3.883}
{"smiles": "CC(NC(=O)N1CCSC(C)(C)C1)c1noc(-c2ccccc2)n1", "note": "(stereo not drawn)", "Percent Effect": -9.511}
{"smiles": "CN(C)CCOCC1CN(C(=O)c2ccnnc2)Cc2ccnn2C1.O=C(O)C(F)(F)F.O=C(O)C(F)(F)F", "note": "(stereo not drawn)", "Percent Effect": 5.316}
{"smiles": "Cn1ncc(C2CC(=O)NCc3nc4sccn4c32)c1C1CC1", "note": "(stereo not drawn)", "Percent Effect": -19.57}
{"smiles": "Cc1c[nH]nc1C1CCCCN1C(=O)CCn1nccc1C", "note": "(stereo not drawn)", "Percent Effect": 91.05}
{"smiles": "Cc1cccc(CN(Cn2nc(C)c3c(C)onc3c2=O)C2CC2)c1", "Percent Effect": -8.073}
{"smiles": "CNc1nc(CNC(=O)Nc2ccc(OC(C)C)cc2C)cs1", "Percent Effect": 3.504}
{"smiles": "Cc1ccc2nc(C)c(C)c(C(=O)NCCCn3cnnc3)c2c1", "Percent Effect": -1.384}
{"smiles": "COc1ccccc1C(O)Cn1cc(C(=O)NCc2ccco2)nn1", "note": "(stereo not drawn)", "Percent Effect": -0.6679}
{"smiles": "COc1cc(Br)c(S(=O)(=O)NC(=O)C(C)OC)cc1OC", "note": "(stereo not drawn)", "Percent Effect": 2.536}
{"smiles": "CN1Cc2ccccc2CC2(CCN(Cc3nccn3C)CC2)C1=O", "Percent Effect": 94.48}
{"smiles": "CCn1nc(C)c2ccn(CC(=O)NC(C)C)c(=O)c21", "Percent Effect": 83.24}
{"smiles": "c1cc(-c2c[nH]c([C@@H]3COCCN3Cc3ncc[nH]3)n2)ccn1", "Percent Effect": -5.75}
{"smiles": "O=C(O)C(F)(F)F.O=C(O)C(F)(F)F.O=C(O)c1cc2c(nc1-c1cncnc1)CCN(C1CCOC1)CC2", "note": "(stereo not drawn)", "Percent Effect": -20.41}
{"smiles": "Fc1ccc(Nc2ccc(C3CCN(Cc4ncc[nH]4)CC3)nc2)nc1", "Percent Effect": 114.5}
{"smiles": "C=C(C)COc1ccccc1C(=O)N1CCC2(CC1)CN(C)CCN2C", "Percent Effect": 12.34}
{"smiles": "CCc1n[nH]c(SCC(=O)N2C[C@@H]3CC[C@H](C2)N(CC=C(C)C)C3)n1", "Percent Effect": 12.53}
{"smiles": "CN(C)CCN1CC(C(=O)NCc2cn3cccnc3n2)CC1=O", "note": "(stereo not drawn)", "Percent Effect": -11.69}
{"smiles": "CS(=O)(=O)c1snnc1C1CCCN(Cc2ccncc2)C1", "note": "(stereo not drawn)", "Percent Effect": 95.13}
{"smiles": "Cc1ccc(N2CCCC(NCc3cnc(C)s3)C2)nn1", "note": "(stereo not drawn)", "Percent Effect": 95.67}
{"smiles": "CCCSCC(=O)N1CCCC(CO)(CCC)C1", "note": "(stereo not drawn)", "Percent Effect": 120.7}
{"smiles": "OCCN1CCN(Cc2coc(-c3ccc(Cl)cc3)n2)CC1", "Percent Effect": 12.92}
{"smiles": "CC(C)NC(=O)C[C@@H]1CCNC[C@@H]1Cc1cc(-c2ccccc2)on1", "Percent Effect": 3.733}
{"smiles": "NC(=O)c1cnc(NC2CC2)nc1CCNC(=O)Cc1ccccc1", "Percent Effect": 131.4}
